For 40 compounds, Potency results are on record in PubChem BioAssay (Tox21).

Structures are written as SMILES. Values joined by “and” are separate entries in the source; they are usually repeats but may differ in a detail not shown here. Equal entries are not always repeated. Records with an inconclusive call do not appear. Entries that show only a call come without a potency. The source holds several records for some structures; these can differ, active in one and inactive in another. Active and inactive are the calls of the source. The call rests on the fitted dose curve; in most records, active means well fitted activation curve with a large enough effect in the repeat runs; inconclusive means weak or mixed curves; inactive means flat fitted curve, though single readings scatter.
Potency means the concentration at half of the fitted maximal effect.

The nature of this test: A CellTox Green Cytotoxicity Assay to monitor cytotoxicity in HEK293 cells - 8 hour (AID 1224884). Further: nearly all actives have a fitted effect of over 35% in size. As to conditions: CellTox Green fluorescence; series mostly up to 76.8 µM. An excerpt: National Center for Advancing Translational Sciences [NCATS]
NIH Chemical Genomics Center [NCGC]
U.S. Environmental Protection Agency [EPA]
National Institutes of Environmental Health Sciences [NIEHS]
National Toxicology Program [NTP]
Cell-based models are critical for drug discovery. Determining the natural cytotoxic effects resulting from test compounds is an essential research activity. A CellTox Green Cytotoxicity Assay to monitor cytotoxicity in real time of continues cell culture during 40 hours of the compound treatment was used to screen Tox21 10K library compounds in Hek293 cells. CellTox Green Cytotoxicity Assay is a nonlytic, homogeneous, biofluorescent method to measure cytotoxicity in cell culture after experimental manipulation. The assay system uses a proprietary asymmetric cyanine dye that is excluded from viable cells but preferentially stains the dead cell's DNA. […] Viable cells produce no appreciable increases in fluorescence. Therefore, the fluorescence signal produced by the binding interaction with dead cell DNA is proportional to cytotoxicity.
The mixture of Hek293 cell suspension and reagents were dispensed at 600cells/6 ul/well in 1536-well tissue culture treated black solid bottom plates using a Multidrop dispenser. After the assay plates were incubated at a 37 C/5% CO2 incubator for 5 hours, 23 nL of compounds dissolved in DMSO, positive and negative controls was transferred to the assay plate by a pintool work station. The plates were incubated at 37 C for 40 hours. The fluorescence intensity were measured at 0h, 8h, 16h, 24h, 32h and 40h time points using ViewLux plate reader during compound treatment.
`Nc1ccc(N)c(Cl)c1`: the Potency entry was “inactive and 27.5 µM (active)”. To `Nc1cc([N+](=O)[O-])ccc1C(=O)O` belongs “inactive”; to `C=C1C[C@H]2[C@@H]3C=C(C)C4=CC(=O)CC[C@]4(C)[C@H]3CC[C@]2(C)[C@@]1(OC(C)=O)C(C)=O`, “inactive”. To `COC(=O)C(C)Oc1ccc(Oc2ncc(C(F)(F)F)cc2Cl)cc1` (stereo not given) belongs “inactive”; to `CC(=O)[C@@]1(O)CC[C@H]2[C@@H]3C[C@H](C)C4=CC(=O)C=C[C@]4(C)[C@@]3(F)[C@@H](O)C[C@@]21C`, “inactive”. The entry for `CCO[Si](CCCNC(N)=O)(OCC)OCC` is “inactive”; for `CC1(C)O[C@@H]2C[C@H]3[C@@H]4C[C@H](F)C5=CC(=O)C=C[C@]5(C)[C@@]4(F)[C@@H](O)C[C@]3(C)[C@]2(C(=O)CO)O1` it is “inactive”; for `CC1(C)C(C=C(Cl)Cl)C1C(=O)OCc1cccc(Oc2ccccc2)c1` (stereo not given) it is “inactive”. Take `C1COCCN1`: the Potency entry is “inactive”. To `C=CCOC(=O)C(=C)C` belongs “inactive”; to `CC(=O)OC(C)C`, “inactive”; to `CC[C@]12CCCN3CCc4c(n(c5ccccc45)[C@@](O)(C(=O)OC)C1)[C@@H]32`, “inactive”.

Take `C[C@]12CC[C@@H]3c4ccc(O)cc4CC[C@H]3[C@@H]1CC[C@H]2O`: the Potency result was “inactive”. For the compound `Nc1ccc(O)c(N)c1`, the Potency entry was “inactive”. Consider `CC(=O)Oc1c(C)c(C)c2c(c1C)CC[C@@](C)(CCC[C@H](C)CCC[C@H](C)CCCC(C)C)O2`, for which the Potency entry is “inactive”. The entry for `O=C(O)COCCN1CCN(C(c2ccccc2)c2ccc(Cl)cc2)CC1` (stereo not given) is “inactive”; for `CCC/C=C/C=O` it is “inactive”; for `Cc1ccc(S(=O)(=O)O)cc1C` it is “inactive”.

Turning to `Cc1ccc(S(=O)(=O)NCl)cc1`, the Potency result is “inactive”. To `c1ccc2ncccc2c1` belongs “inactive”. The entry for `CNC[C@H](O)c1ccc(O)c(O)c1` is “inactive”; for `Oc1ccc(C(c2ccc(O)cc2)C(Cl)(Cl)Cl)cc1` it is “inactive”. `NCCOCCO`: the Potency result is “inactive”.

For the compound `CCCCCCCCCCCCO`, the Potency result is “inactive”. Take `C=CCCCCCCCCCC`: the Potency entry is “inactive”.

Turning to `Cc1cccc(Nc2ccccc2C(=O)O)c1C`, the Potency result was “inactive”. To `Cc1ccc([N+](=O)[O-])c(C)c1` belongs “inactive”. On to `CN(C)CCCN1c2ccccc2Sc2ccc(Cl)cc21`, for which the Potency was 54.9 µM (active) and inactive. To `c1ccc2c(c1)ccc1cc3c(ccc4ccccc43)cc12` belongs “inactive”; to `CCC(=O)O[C@H]1[C@H](O[C@@H]2[C@@H](C)[C@H](O[C@H]3C[C@@](C)(OC)[C@@H](O)[C@H](C)O3)[C@@H](C)C(=O)O[C@H](CC)[C@@](C)(O)[C@H](O)[C@@H](C)C(=O)[C@H](C)C[C@@]2(C)O)O[C@H](C)C[C@@H]1N(C)C`, “inactive”; to `CC(=O)Nc1ccc2c(c1)Cc1cc(NC(C)=O)ccc1-2`, “inactive”.

On to `CCCCCCCC/C=C\CCCCCCCC(=O)O`, for which the Potency result was “inactive”. To `CC1(C)NC(=O)N(c2ccc([N+](=O)[O-])c(C(F)(F)F)c2)C1=O` belongs “inactive”; to `C=C[Si](OCCOC)(OCCOC)OCCOC`, “inactive”.

Consider `CC(=O)O[C@]1(C(C)=O)CC[C@H]2[C@@H]3C=C(Cl)C4=CC(=O)CC[C@]4(C)[C@H]3CC[C@@]21C`, for which the Potency entry is “inactive”.

In the case of `C=C[C@H]1CN2CC[C@H]1C[C@@H]2[C@@H](O)c1ccnc2ccc(OC)cc12`, the Potency result is “inactive”. Take `C=C[C@H]1CN2CC[C@H]1C[C@H]2[C@H](O)c1ccnc2ccc(OC)cc12`: the Potency entry was “inactive”. As to `COC(=O)CC(=O)OC`, the Potency result was “inactive”. To `CN(C)/N=N/c1nc[nH]c1C(N)=O` belongs “inactive”; to `COCCOCCOCCO`, “inactive”.
